This is an account of results in article PMC7826789 (International Journal of Molecular Sciences, 2021).

The structures appear in SMILES notation.

Details in all cases: Compound Concentration (nM):1000
Test [1] deals with PDGFRB.
Test [2] has as its system PDPK1.
Test [3] has as its system T1, PFCDPK1(P.falciparum).
T1 construct: gene CDPK1

The test system of test [4] is T2, PFPK5(P.falciparum).
T2 construct: gene MAL13P1.279

Test [5] concerns T3, PFTAIRE2.
T3 construct: gene CDK15

The subject of test [6] is T4, PFTK1.
T4 construct: gene CDK14

Test [7] has as its system PHKG1.
Test [8] has as its system PHKG2.
The test system of test [9] is PIK3C2B.
Test [10] has as its system PIK3C2G.
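Further: KINOMEscan scanMAX binding as percent activity remaining versus control; lower means stronger binding.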

For `NS(=O)(=O)c1ccc(Nc2ncc(-c3ccccc3)o2)cc1` [GW572399X], the “Percent Control” value in [1] is 3.4%; in test [2], 100%; in [3], 27%; in [4], 100%; in test [5], 98%; in test [6] it was 100%. The “Percent Control” value in [7], in [8], in test [9] and in test [10] was 100% throughout.
Consider `C/C(Nc1ccc(S(N)(=O)=O)cc1)=C1/C(=O)Nc2ccccc21` [GW335962X], for which the “Percent Control” value was 59% in [1]; 100% in test [2]; 77% in test [3]; 91% in [4]; 95% in test [5]; 72% in test [6]. Further, the “Percent Control” value stood at 94% in test [7], 53% in test [8], 100% in test [9] and 90% in [10].
Regarding `NS(=O)(=O)c1ccc(N/N=C2\C(=O)Nc3ccc(C(=O)NCCc4c[nH]cn4)cc32)cc1` [GW300660X], the “Percent Control” value was 100% in test [1]; 97% in test [2]; 69% in test [3]; 78% in [4]; 100% in [5]; 100% in [6]. The “Percent Control” value in test [7] came to 100%; in [8] it was 71%; in [9] it was 100%; in test [10], 86%.
On to `Cl.O=S1CCN(Cc2ccc(-c3ccc4ncnc(Nc5ccc(OCc6ccccc6)c(F)c5)c4c3)o2)CC1` [GW576924A], for which the “Percent Control” value is 100% in [1]; 100% in test [2]; 83% in test [3]; 100% in test [4]; 100% in [5]; 100% in test [6]. The “Percent Control” value is on record as 100% in test [7], 100% in [8], 100% in test [9] and 78% in test [10].
Consider `COc1cc2ncnc(Nc3ccc4c(cnn4Cc4ccccc4)c3)c2cc1OC.Cl` [GW282449A], for which the “Percent Control” value was 100% in test [1]; 100% in test [2]; 57% in test [3]; 100% in [4]; 100% in test [5]; 100% in [6]. Further, the “Percent Control” value in test [7] stood at 100%; in test [8], 100%; in test [9], 100%; in test [10], 97%.
Take `Cl.O=C(Nc1ccc(Oc2ccc3[nH]c(NC(=O)c4ccco4)nc3c2)cc1)Nc1cc(C(F)(F)F)ccc1F` [GW683134A]: the “Percent Control” value in test [1] is 0.3%; in [2], 67%; in test [3], 84%; in test [4], 100%; in [5], 87%; in test [6], 100%. The “Percent Control” value in test [7] is 100%; in test [8] it was 95%; in [9], 100%; in test [10], 83%.
On to `Cl.O=C(Nc1ccc(Oc2ccc3[nH]c(NC(=O)c4ccccc4)nc3c2)cc1)Nc1cc(C(F)(F)F)ccc1F` [GW709042A], for which the “Percent Control” value in test [1] was 1.2%; in test [2], 100%; in test [3], 100%; in [4], 100%; in [5], 100%; in test [6], 97%. The “Percent Control” value in test [7] was 100%; in test [8] it was 100%; in test [9] it was 100%; in [10], 97%.
`COc1ccc2c(-c3ccnc(Nc4cccc(OC(F)(F)F)c4)n3)cnn2n1` [GW810372X]: the “Percent Control” value in test [1] was 100%; in test [2], 100%; in test [3], 81%; in [4], 100%; in [5], 100%; in [6], 100%. The “Percent Control” value in test [7] is recorded as 100%; in test [8], 100%; in test [9], 100%; in [10], 74%.
Turning to `COc1cc(/C=N/Nc2ncnc3[nH]ncc23)ccc1O` [GW578748X], the “Percent Control” value in test [1] is 38%; in test [2] it was 83%; in test [3], 18%; in [4] it was 100%; in test [5], 96%; in test [6], 100%. Besides, the “Percent Control” value in test [7] was found to be 100%; in test [8] it was 88%; in [9] it was 72%; in test [10], 51%.
As to `COC(=O)Nc1nc2ccc(Oc3ccc(NC(=O)Nc4cc(C(F)(F)F)ccc4F)cc3)cc2s1.Cl` [GW693917A], the “Percent Control” value in [1] is 0.1%; in test [2], 95%; in [3], 77%; in test [4], 77%; in [5], 27%; in test [6] it was 56%. Also, the “Percent Control” value was determined as 100% in [7], 90% in test [8], 100% in test [9] and 87% in test [10].
On to `CCn1c(-c2nonc2N)nc2c(C#CC(C)(C)O)nc(OCCNC)cc21.Cl` [GSK949675], for which the “Percent Control” value in test [1] is 100%; in [2] it was 79%; in test [3], 100%; in test [4], 100%; in test [5], 100%; in test [6], 100%. Further, the “Percent Control” value in test [7] is reported as 100%; in test [8], 100%; in test [9] it was 82%; in test [10] it was 100%.
Consider `COc1cccc(-n2ncc3c(N/N=C/c4ccncc4)ncnc32)c1` [GW784752X], for which the “Percent Control” value in test [1] was 60%; in test [2], 92%; in [3], 33%; in [4], 100%; in test [5] it was 74%; in test [6] it was 95%. The “Percent Control” value in test [7] came out at 37%; in test [8], 93%; in [9], 100%; in test [10], 98%.
Take `O=C(Nc1n[nH]c2nc(-c3ccc(O)cc3)c(Br)cc12)C1CC1` [SB-725317]: the “Percent Control” value in [1] was 3.4%; in test [2], 100%; in [3] it was 32%; in test [4] it was 100%; in [5], 92%; in test [6], 84%. The “Percent Control” value in test [7], in test [8], in test [9] and in test [10] was 100% each time.
Regarding `CC1=C(C(=O)Nc2ccc3[nH]ncc3c2)C(c2ccc3ccccc3c2)CC(=O)N1` (centres unmarked) [GSK270822A], the “Percent Control” value was 74% in test [1]; 100% in [2]; 66% in test [3]; 70% in test [4]; 60% in test [5]; 64% in test [6]. The “Percent Control” value came to 100% in [7], 100% in [8], 92% in test [9] and 79% in [10].
Take `COc1cc(N2CCN(C(C)C)CC2)ccc1Nc1nc(Nc2ccc(F)cc2C(=O)NC[C@@H](O)CO)c2cc[nH]c2n1` [GSK1392956A]: the “Percent Control” value in test [1] was 100%; in test [2] it was 91%; in [3], 94%; in [4], 74%; in test [5] it was 100%; in test [6], 100%. Further, the “Percent Control” value in test [7] is given as 29%; in [8], 39%; in test [9], 100%; in test [10] it was 96%.
In the case of `CN(C)CCNC(=O)Nc1ccc(N(C)c2ccnc(Nc3ccc(CS(C)(=O)=O)cc3)n2)cc1.Cl` [GW830900A], the “Percent Control” value in test [1] was 0%; in [2] it was 83%; in test [3] it was 83%; in test [4], 100%; in [5], 90%; in test [6], 100%. The “Percent Control” value in test [7] was found to be 92%; in test [8], 100%; in test [9] it was 100%; in test [10], 95%.
Consider `Cl.c1ccc(Cc2nc3ccc(Nc4ncnc5ccccc45)cc3[nH]2)cc1` [GR269666A], for which the “Percent Control” value in test [1] was 100%; in [2], 100%; in [3], 83%; in test [4] it was 100%; in test [5], 100%; in test [6], 100%. The “Percent Control” value in test [7] came to 100%; in test [8], 97%; in test [9], 100%; in test [10] it was 89%.
Turning to `COc1cccc(-c2c[nH]c3c(N/N=C/c4ccncc4)ncnc23)c1` [GW814408X], the “Percent Control” value in [1] was 5.5%; in [2], 78%; in test [3] it was 5.2%; in test [4], 97%; in test [5], 78%; in test [6], 95%. For the same molecule, the “Percent Control” value in test [7] is 100%; in test [8], 100%; in test [9], 100%; in test [10] it was 92%.
With `C[C@@H](Oc1cc(-n2cnc3ccc(OC4CCN(C)CC4)cc32)sc1C(N)=O)c1ccccc1Cl` [GSK579289A], the “Percent Control” value was 12% in test [1]; 100% in test [2]; 74% in [3]; 76% in test [4]; 74% in [5]; 95% in test [6]. The “Percent Control” value in [7] turned out to be 86%; in test [8], 81%; in [9] it was 32%; in test [10], 78%.
As for `COc1ccc2cc(-c3c(-c4ccncc4)nc(-c4ccc(S(C)(=O)=O)cc4C)n3C)ccc2c1` [SB-633825], the “Percent Control” value in [1] is 70%; in test [2] it was 100%; in test [3] it was 61%; in [4], 77%; in test [5], 45%; in test [6], 80%. For the same molecule, the “Percent Control” value was determined as 100% in test [7], 84% in test [8], 76% in test [9] and 81% in [10].
